Assay results published in PubChem BioAssay (EPA / NIEHS).
Inconclusive results are not listed. Activity calls are given as the source filed them. Rule for the calls: active = hit-call score of the fitted dose curve at least 0.9, where 1 is the maximum; inconclusive = response in the unintended direction; inactive = score below 0.9.

Assay: ATG_M_32_TRANS: Attagene TRANS-FACTORIAL HepG2 Assay for M32 Transcription Factor (Internal Marker) (AID 2282984)
Details: HepG2 Attagene TRANS M32 internal marker reporter
Protocol: ATG_TRANS is a cell-based, multiplexed-readout assay that uses HepG2, a human liver cell line, with measurements taken at 24 hours after chemical dosing in a 24-well plate.ATG_M_32_TRANS is one of 30 assay component(s) measured or calculated from the ATG_TRANS assay. It is designed to make measurements of mRNA induction, a form of inducible reporter, as detected with fluorescence intensity signals by Reverse transcription polymerase chain reaction (RT-PCR) and Capillary electrophoresis technology.Data from the assay component ATG_M_32_TRANS was analyzed into 1 assay endpoint. This assay endpoint, ATG_M_32_TRANS, was analyzed in the positive analysis fitting direction relative to DMSO as the negative control and baseline of activity. Using a type of inducible reporter, measures of mRNA for gain-of-signal activity can be used to understand the background control at the transcription factor-level as they relate to the gene . Furthermore, this assay endpoint can be referred to as a secondary readout, because this assay has produced multiple assay endpoints where this one serves a background control function. To generalize the intended target to other relatable targets, this assay endpoint is annotated to the background measurement intended target family, where the subfamily is internal marker.
Human liver HepG2 cells are transiently transfected with multiple reporter transcription units (MRTUs) in 6-well plates using FuGene 6 reagent (Roche; 3 ml FuGene/1 mg DNA). The MRTU constructs are regulated by a cis-regulating element (promoter). […] A major difference between the CIS and TRANS system is that in CIS activities of endogenous TFs are measured, whereas the TRANS assay evaluates changes in activities of exogenous, chimeric NR-Gal4 proteins. […] At the end of 24 hour incubation, total RNA was isolated using TriZol reagent (Invitrogen). The isolated RNA is then reverse-transcribed using oligo(dT) primer and Mo-MLV reverse transcriptase (Invitrogen) with DNAse I (Ambion) treatment for 30 min. The one-tenth of the produced cDNA was amplified by PCR using Taq DNA polymerase (Invitrogen) and two reporter sequence-specific primers. The PCR products were fluorescently labeled by primer extension with 6-arboxyfluorescein (6-FAM) 5'-labeled reporter sequence-specific primer (2 min at 95 C, 20 s at 68 C and 10 min at 72 C) and these products were digested with 5U of HpaI (New England Biolabs) for 2h at 37 C. The fragments were purified using Qiaquick PCR columns (Qiagen), analyzed on an ABI 3130xL genetic analyzer (Applied Biosystems) with peak positions identified by using a set of X-rhodamine (ROX)-labeled MapMarker1000 molecular weight standards (BioVentures). The raw capillary electrophoresis data was processed using Attagraph software (Attagene).

Row | Structure (SMILES) | outcome
1 | O=[Si]=O | inactive
2 | CC(=O)CC(c1ccccc1)c1c(O)c2ccccc2oc1=O (stereo not given) | inactive
3 | CCCCc1nc2cccnc2n1Cc1ccc(-c2ccccc2-c2nnn[nH]2)cc1 | inactive
4 | NC(=Nc1ccccc1)Nc1ccccc1 | inactive
5 | CCc1cc(C2=C(C(=O)O)N(c3ccccc3C(F)(F)F)S(=O)(=O)c3ccccc32)cc2c1OCO2 | inactive
6 | CCCCCCCC(=O)OC | inactive
7 | O=C1NC(=O)C(c2ccccc2)(c2ccccc2)N1 | inactive
8 | CC(C)COC(=O)CCCCC(=O)OCC(C)C | inactive
9 | CN(C)CCCN1c2ccccc2Sc2ccc(Cl)cc21 | inactive
10 | COc1ccc(OC(F)(F)F)cc1CN[C@H]1CCCN[C@H]1c1ccccc1 | inactive
11 | COC(=O)[C@H]1[C@H]2C[C@@H]3c4[nH]c5cc(OC)ccc5c4CCN3C[C@H]2C[C@@H](OC(=O)c2cc(OC)c(OC)c(OC)c2)[C@@H]1OC | inactive
12 | O=C(O)c1cccnc1 | inactive
13 | CSc1ccc(Oc2ccc(S(N)(=O)=O)cc2CN(C)C)cc1C | inactive
14 | CN(C)C(=O)NC1(c2ccccc2)CCN(CCC[C@]2(c3ccc(Cl)c(Cl)c3)CCCN(C(=O)c3ccccc3)C2)CC1 | inactive
15 | C#CC(O)C(CC)CCCC (stereo not given) | inactive
16 | CC(N)=O | inactive
17 | CC(=O)[C@@]1(O)CC[C@H]2[C@@H]3CCC4=CC(=O)CC[C@]4(C)[C@H]3CC[C@@]21C | inactive
18 | Cc1c(C)c2c(c(C)c1O)CCC(C)(COc1ccc(CC3SC(=O)NC3=O)cc1)O2 (stereo not given) | inactive
19 | CC(C)(O)c1ccc(CNC(=O)c2cccnc2Oc2ccc(F)cc2)cc1 | inactive
20 | CCCC[C@H]1CN(CC2CCOCC2)C(=O)OC12CCN(C1(C)CCN(C(=O)c3c(C)ncnc3C)CC1)CC2 | inactive

Row | Structure (SMILES) | outcome
21 | NCCOCCOCCN | inactive
22 | O=Cc1ccccc1C=O | inactive
23 | O=C1CCCCC1 | inactive
24 | CCCCCCC(C=O)=Cc1ccccc1 | inactive
25 | C/C=C/C=C/C(=O)O | inactive
26 | CC(=O)O | inactive
27 | CC(=O)O[C@]1(C(C)=O)CC[C@H]2[C@@H]3C=C(Cl)C4=CC(=O)[C@@H]5C[C@@H]5[C@]4(C)[C@H]3CC[C@@]21C | inactive
28 | CCC(C)N(C)C(=O)c1cc2ccccc2c(-c2ccccc2Cl)n1 (stereo not given) | inactive
29 | CS(=O)(=O)c1ccc([C@@H](C[C@H]2CCC(=O)C2)C(=O)Nc2cnccn2)cc1Cl | inactive
30 | CC(=O)OC1CC(C)OC(C)O1 (stereo not given) | inactive
31 | N[C@@H](Cc1c[nH]c2ccccc12)C(=O)O | inactive
32 | O=C(Oc1ccccc1)c1cccc(C(=O)Oc2ccccc2)c1 | inactive
33 | CCCCOC(=O)CCCCC(=O)OCCCC | inactive
34 | CCOCCOCCO | inactive
35 | O=NO | inactive
36 | O=C(O)CN(CC(=O)O)CC(=O)O | inactive
37 | CCN(CC)CCOc1ccc(C(=C(Cl)c2ccccc2)c2ccccc2)cc1 | inactive
38 | CC(C)(C)c1ccccc1 | inactive
39 | CCCCCCCCCC[N+](C)(C)[O-] | inactive
40 | Oc1ccccc1O | inactive
